Experimental data: the supplement of paper PMC9694430

Legend:
Test in all cases: thermal shift delta Tm vs DMSO control; higher = stronger stabilization (binding)
Conditions in all cases: 12.5 µM; protein concentration 2 µM
[1] = test system: LOC_OS01G01410-cb001
Procedure, shortened: (§1)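 Rice kinase domain constructs, made in E. coli and purified, were placed in 96-well plates at 2 μM in 19.5 μl of 100 mM potassium phosphate pH 7.5, 150 mM NaCl, 10% glycerol and 5 × SYPRO Orange, with compound in DMSO. A temperature ramp from 25°C to 95°C at 0.05°C/s was used for differential scanning fluorimetry. The melting temperature shift is a triplicate mean compared with DMSO-only protein, derived from Boltzmann fits.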

[2] = test system: LOC_OS01G02750-cb003
Procedure, shortened: as §1

[3] = test system: LOC_OS01G10900-cb004
Procedure, shortened: as §1

[4] = test system: LOC_OS01G13800-cb001
Procedure, shortened: as §1

[5] = test system: LOC_OS01G14860-cb001
Procedure, shortened: as §1

[6] = test system: LOC_OS01G21960-cb002
Procedure, shortened: as §1

[7] = test system: LOC_OS01G39600-cb002
Procedure, shortened: as §1

[8] = test system: LOC_OS01G48390-cb002
Procedure, shortened: as §1

[9] = test system: LOC_OS01G51400-cb002
Procedure, shortened: as §1

[10] = test system: T1, LOC_OS01G52050-cb004
T1 sequence (whole entry): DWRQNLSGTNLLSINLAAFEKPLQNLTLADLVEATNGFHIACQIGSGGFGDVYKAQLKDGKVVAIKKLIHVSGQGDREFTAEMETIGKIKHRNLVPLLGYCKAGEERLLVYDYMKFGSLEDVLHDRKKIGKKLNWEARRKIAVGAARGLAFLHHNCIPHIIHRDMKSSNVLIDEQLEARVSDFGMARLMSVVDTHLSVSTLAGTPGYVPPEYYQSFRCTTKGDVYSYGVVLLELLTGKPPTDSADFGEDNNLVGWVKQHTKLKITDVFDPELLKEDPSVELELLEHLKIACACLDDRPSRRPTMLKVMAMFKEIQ
Procedure, shortened: as §1
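Note: purified Escherichia coli-expressed rice kinase domain construct.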

| SMILES | thermal shift delta Tm [1] [°C] | thermal shift delta Tm [2] [°C] | thermal shift delta Tm [3] [°C] | thermal shift delta Tm [4] [°C] | thermal shift delta Tm [5] [°C] | thermal shift delta Tm [6] [°C] | thermal shift delta Tm [7] [°C] | thermal shift delta Tm [8] [°C] | thermal shift delta Tm [9] [°C] | thermal shift delta Tm [10] [°C] |
| --- | --- | --- | --- | --- | --- | --- | --- | --- | --- | --- |
| CS(=O)(=O)CCNCc1ccc(-c2ccc3ncnc(Nc4ccc(OCc5cccc(F)c5)c(Cl)c4)c3c2)o1 [Lapatinib] | 3.23 | 7.61 | 1.97 | 0.94 | 1.79 | 2.25 | 3.93 | 1.79 | 1.92 | 6.04 |
| CN1CCN(c2ccc(C(=O)Nc3n[nH]c4ccc(Cc5cc(F)cc(F)c5)cc34)c(NC3CCOCC3)c2)CC1 [Entrectinib (RXDX-101)] | 2.21 | 2.9 | 4.99 | -0.49 | 0.18 | 1.51 | 3.51 | 5.48 | 0.15 | 0.2 |
| CC#CC(=O)Nc1ccc2ncnc(Nc3cccc(Br)c3)c2c1 | 2.55 | 1.15 | 2.56 | 0.12 | 1.15 | 0.48 | -0.38 | 2.25 | 0.38 | 1.8 |
| O=C(Nc1cccnc1)c1cc(-c2ccnc(F)c2)ccc1OCc1ccccc1 | 2.5 | 0.28 | -0.53 | 0.66 | -0.01 | 0.38 | -0.21 | 0.88 | 0.01 | -0.04 |
| CCS(=O)(=O)N1CC(CC#N)(n2cc(-c3ncnc4[nH]ccc34)cn2)C1 | 0.57 | 1.52 | 0.33 | 0.37 | 2.29 | 1.23 | 0.17 | 0.14 | 0.39 | 1.36 |
| CC(C)NC[C@@H](C(=O)N1CCN(c2ncnc3c2[C@H](C)C[C@H]3O)CC1)c1ccc(Cl)cc1 [Ipatasertib (GDC-0068)] | 0.15 | 0.42 | 0.03 | 0.07 | 0.06 | 0.43 | 0.77 | -0.11 | 0.32 | 0.26 |
| CC(C)(C)c1cc(NC(=O)Nc2ccc(-c3cn4c(n3)sc3cc(OCCN5CCOCC5)ccc34)cc2)no1 [Quizartinib (AC220)] | -0.06 | 0.83 | 0.82 | 0.79 | 0.25 | 1.03 | 0.27 | 0.74 | -0.16 | 0.84 |
| CCn1c(-c2nonc2N)nc2c(C#CC(C)(C)O)ncc(OC[C@H]3CCCNC3)c21 | 1.38 | 0.87 | 0.42 | 0.37 | 3.95 | 0.53 | 0.32 | 0.07 | 0.09 | 0.04 |
| FC(F)(F)c1ccc(CNc2ccc(Cc3c[nH]c4ncc(Cl)cc34)cn2)cn1 [Pexidartinib (PLX3397)] | 1.9 | 3.35 | 3.09 | 0.85 | 1.22 | 2.07 | 2.41 | 6.28 | 0.37 | 10.2 |
| C[C@@H]1CN(C(=O)c2ccc(NC(=O)c3cc(O[C@H](C)c4c(Cl)ccc(F)c4Cl)c(N)nn3)cc2)C[C@H](C)N1 [Ensartinib (X-396)] | 2.83 | 1.44 | 2.67 | -0.39 | 0.08 | 0.04 | 0.4 | 5.02 | -0.19 | 3.28 |
| Cc1cn(-c2cc(NC(=O)c3ccc(C)c(Nc4nccc(-c5cnccn5)n4)c3)cc(C(F)(F)F)c2)cn1 [Radotinib] | 0.24 | 1.63 | 2.41 | 0.87 | 0.52 | 0.96 | -0.12 | 0.73 | 0.16 | 0.51 |
| Oc1ccc(-c2nc(-c3ccc(F)cc3)c(-c3ccncc3)[nH]2)cc1 | 1.39 | 0.58 | 0.58 | 0.18 | 2.36 | 0.98 | -0.06 | 0.38 | 0.01 | 0.5 |
| O=C(Nc1nccs1)C(c1cc(F)ccc1O)N1Cc2ccccc2C1=O (stereo not given) | 0.29 | 0.35 | 0.25 | -0.01 | 0.4 | 0.48 | -0.23 | -0.1 | -0.02 | -0.31 |
| Cc1ccccc1CN1C2=NCCN2C(=O)C2=C1CCN(Cc1ccccc1)C2 [TIC10 Analogue] | 0.06 | 2.43 | 0.31 | -0.07 | 0.07 | 0.85 | -3.24 | 0.44 | 0.5 | -0.27 |
| Cc1cc(NC(=O)c2cccc(NC(=O)/C=C/CN(C)C)c2)ccc1Nc1nccc(-c2cccnc2)n1 | 1.77 | 1.69 | 4.22 | 0.46 | 1.25 | 1.6 | 6.45 | 1.99 | 0.73 | 0.75 |
| CO[C@@H](C)Cn1c(=O)n(C)c2cnc3ccc(-c4cncc(C(C)(C)O)c4)cc3c21 | 0.7 | 1.17 | 0.3 | 0.76 | 0.77 | 0.72 | 0.26 | 0.5 | 0.38 | 1.9 |
| O=S(=O)(c1cccc2c(I)cccc12)N1CCCNCC1 | 0.23 | 0.79 | 0.56 | 0.43 | 0.67 | 0.53 | 0.27 | 1.35 | 0.24 | 2.58 |
| COc1ccc(Cl)c(Nc2nc3ccccc3nc2NS(=O)(=O)c2cccc(NC(=O)C(C)(C)N)c2)c1 [Pilaralisib (XL147)] | 1.63 | 2.16 | 0.29 | 1.9 | 1.53 | 0.73 | 2.65 | 1.05 | 1.3 | 4.64 |

| SMILES | thermal shift delta Tm [1] [°C] | thermal shift delta Tm [2] [°C] | thermal shift delta Tm [3] [°C] | thermal shift delta Tm [4] [°C] | thermal shift delta Tm [5] [°C] | thermal shift delta Tm [6] [°C] | thermal shift delta Tm [7] [°C] | thermal shift delta Tm [8] [°C] | thermal shift delta Tm [9] [°C] | thermal shift delta Tm [10] [°C] |
| --- | --- | --- | --- | --- | --- | --- | --- | --- | --- | --- |
| COc1ccc(COc2cc3oc(=O)c4cc(C(C)O)ccc4c3cc2OC)cc1 (stereo not given) [Palomid 529 (P529)] | 0.67 | 0.16 | 1.07 | 0.03 | 0.14 | 0.64 | -0.21 | 0.4 | 0 | 0.04 |
| Cc1ccc(Nc2nccc(N(C)c3ccc4c(C)n(C)nc4c3)n2)cc1S(N)(=O)=O | 2.81 | 0.47 | 1.7 | 0.62 | 1.21 | 1.29 | 1.56 | 4.66 | 0.3 | 0.89 |
| CCOc1ccn(-c2ccc(F)cc2)c(=O)c1C(=O)Nc1ccc(Oc2ccnc(N)c2Cl)c(F)c1 | 0.18 | 1.95 | 0.48 | 0.21 | 3.61 | 0.65 | -0.36 | 2.33 | 0.21 | 0.98 |
| COc1cc(CCc2cc(NC(=O)c3ccc(N4CC(C)NC(C)C4)cc3)n[nH]2)cc(OC)c1 (stereo not given) | 1.93 | 0.89 | 7.96 | -0.99 | 0.38 | 0.1 | 0.43 | 6.33 | 0.35 | 0 |
| CS(=O)(=O)N1CCN(Cc2cc3nc(-c4cccc5[nH]ncc45)nc(N4CCOCC4)c3s2)CC1 [Pictilisib (GDC-0941)] | 1.2 | 0.47 | 0.85 | 0.43 | 1.21 | 0.24 | 0.57 | 2.14 | -0.08 | -0.11 |
| CC1(C)OCCn2c1nc1c(N3CCOCC3)nc(-c3cnc(N)nc3)nc12 | 2.4 | 0.54 | 1.05 | 0.07 | 0.3 | 1.06 | 0.85 | 0.14 | 0.12 | 0.62 |
| O=C1c2c(O)cc(O)cc2OC(c2ccc(O)c(O)c2)C1O (stereo not given) [Taxifolin (Dihydroquercetin)] | 0.87 | 0.83 | 0.4 | 0.01 | 0.34 | 0.61 | 0.19 | 0.17 | 0.11 | 0.49 |
| O=c1cc(-c2ccccc2)oc2c(O)c(O)ccc12 [7,8-Dihydroxyflavone] | 2.01 | 2.3 | 0.12 | 2.97 | 3.88 | 3.56 | 0.49 | 1.55 | 0.69 | 1.44 |
| c1nc2c(NC3CCCCC3)nc(Nc3ccc(N4CCOCC4)cc3)nc2[nH]1 [Reversine] | 5.03 | 0.7 | 0.47 | 0.43 | 2.02 | 2.54 | 5.31 | -0.29 | 1.66 | 5.54 |
| C[C@@H](N)[C@H]1CC[C@H](C(=O)Nc2ccncc2)CC1 | 1.02 | 0.15 | 0.1 | 0.65 | 0.11 | 0.84 | 0.45 | 0.65 | 0.29 | -0.08 |
| C=CC(=O)Nc1cccc(C)c1Nc1ncc2cc(-c3c(Cl)c(OC)cc(OC)c3Cl)ccc2n1 | 0.73 | 1.61 | 1.22 | 0.52 | 0.39 | 0.77 | 0.15 | 0.36 | 0.29 | 0.2 |
| Cc1cc2c(F)c(Oc3ncnn4cc(OC[C@@H](C)O)c(C)c34)ccc2[nH]1 | 1.69 | 0.24 | 0.93 | 0.42 | 0.41 | 0.22 | 0.2 | 0.6 | 0 | 0.2 |
| c1cn2cc(-c3ccc4cn[nH]c4c3)nc(Nc3ccc(N4CCOCC4)cc3)c2n1 [Entospletinib (GS-9973)] | 2.35 | 3.16 | 0.19 | -0.33 | 1.77 | 1.76 | 4.22 | 0.98 | -0.11 | 3.88 |
| Nc1ccc(-c2ccc3ncc4ccc(=O)n(-c5cccc(C(F)(F)F)c5)c4c3c2)cn1 [Torin 2] | 1.14 | 1.23 | -0.05 | -0.87 | 2.07 | 1.41 | 0.74 | 0.94 | 0.41 | 0.7 |
| COc1cc2c(Oc3ccc(NC(=O)C4(C(=O)Nc5ccc(F)cc5)CC4)cc3F)ccnc2cc1OCCCN1CCOCC1 | 2.26 | 3.47 | 1.69 | -0.35 | 1.69 | 0.4 | 0.45 | 6.85 | 0.19 | 4.66 |
| O=C(NC(NC(=S)Nc1ccc(F)c([N+](=O)[O-])c1)C(Cl)(Cl)Cl)C(c1ccccc1)c1ccccc1 (stereo not given) | 3.6 | 9.2 | 2.57 | 2.31 | 3.26 | 3.31 | 28.9 | 3.82 | 1.04 | 3.03 |
| CCOc1cc2ncc(C#N)c(Nc3ccc(F)c(Cl)c3)c2cc1NC(=O)/C=C/CN(C)C [Pelitinib (EKB-569)] | 0.85 | 0.32 | 1.14 | 0.55 | 4.99 | 1.49 | 4.78 | 0.69 | 0.03 | 3.13 |
